# Screening data as filed in PubChem BioAssay.
# Rows were chosen to be rich in hits. Some 3% of all compounds tested hit in one or more screens of this group.
# LDHA inh: LDHA (human) enzyme inhibition; activity change, % (values are at about 110 or 230 µM); purified LDHA, NADH/diaphorase-resazurin fluorescence; stronger effect = lower value; P00338; hit rate 0.15% among 480,000; AID 1347041; in the data active means activity change below about -30%; inconclusive means mostly about -25% to -30%;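 further: plate controls were DMSO wells for no effect and wells without enzyme for full effect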
#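 LDH5 2 nM; NADH 0.06 mM, pyruvate 0.2 mM; 200 mM Tris pH 7.4, EDTA, Tween-20; 5 min RT. Detection: diaphorase 0.133 mg/mL + resazurin 37 µM, fluorescence ex540/em590 at 0 and 20 min; normalized to enzyme-free and DMSO wells.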
# ClpP mod: qHTS Assay for Activators of ClpP. AID 651965, 2013. hit rate 1.9% among 340,000. purified B. subtilis ClpP, FRET peptide cleavage, 20 min. Potency, µM (series often up to 57.5 µM), for the others: at the top dose activity change, negative = active. ATP-dependent Clp protease proteolytic subunit (Bacillus subtilis (strain 168)), P80244; active means well fitted falling curve with a large enough effect; inconclusive means small, poorly fitted or top-dose-only effect; inactive means no such curve, though single readings can be large or run the other way; further: potency means the concentration at half of the fitted maximal effect; the source files actives as falling curves though it sought activators and does not explain the sign; nearly all actives have a fitted effect of over 65% in size
#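 FRET quenching reversal measured ClpP activation: 10 microg/mL B. subtilis ClpP at pH 8 with the FRET-FV decapeptide, read at 430 nm after 320 nm excitation. The 20-min minus 0-min signal was scaled between DMSO/no-enzyme wells and ADEP (5.8 microM final).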
# KCNH2 3.1 inh: inhibitors of human KCNH2 3.1 potassium channel isoform; U2OS KCNH2 3.1, thallium flux FluxOr; stronger effect = lower value; activity change, % (tested at about 1.8 µM); hit rate 0.95% among 340,000; AID 720553;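 active means maximum activity change below -70%; inconclusive means maximum activity change from -70% to -50%; inactive means maximum activity change above -50%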;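 further: thallium influx rate constant from kinetic fluorescence after stimulation buffer; on the % scale 0 is the no-effect control and ±100 the full control effect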
#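 Steps: virus added to U2OS suspension (4 h, RT, dark); medium with 10% FBS added, cells plated, 37 C overnight; FluxOr/Red40 loading buffer 45 min RT; stimulation buffer, 2 min kinetic read; rate constant normalized.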
# hERG WT inh: blocks the wildtype human KCNH2 potassium channel. U2OS, BacMam KCNH2, thallium flux FluxOr; stronger effect = lower value. hit rate 0.37% among 340,000. AID 720551. activity change, % at 1.84 µM. Q12809;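 active means maximum activity change below -70%; inconclusive means maximum activity change between -70% and -50%; inactive means maximum activity change above -50%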; further: on the % scale 0 is the no-effect control and ±100 the full control effect
#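 U2OS cells transduced with wild-type KCNH2 virus are loaded with FluxOr dye for 45 min, and thallium flux is measured in kinetic reads before and after stimulation buffer. Rate constants are normalized to DMSO controls.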
# BCR signal inh: chronic active BCR signaling inhibition | ABC-DLBCL IkBa-CBG/CBR reporter, luminescence ratio, 4 h | Potency, µM (highest dose often 46.1 µM), for inactives: at the top dose activity change, negative = inhibition, actives largely listed as inhibitors | hit rate 0.05% among 340,000 | AID 493014; active means well fitted inhibition curve with a large enough effect in the signal ratio, with a control signal flat, not every such curve was filed as active; inconclusive means small, poorly fitted or top-dose-only effect, or effect the other way, or a change in a side signal; the % refers to the signal ratio;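 further: potency means the concentration at half of the fitted maximal effect; plate controls were basal doxycycline-induced cells for no effect and cells given 10 µM MG132 for full effect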
#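 Doxycycline induced both beetle luciferases in TMD8 lymphoma cells; IKK-driven degradation limits the IkappaBalpha-fused green signal, while red luminescence normalises for cell number and nonspecific effects. Compounds tested up to 46 uM, 4 hrs.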
# 12-LOX inh: blocks human arachidonate 12S-lipoxygenase; P18054; purified 12hLO, xylenol orange hydroperoxide absorbance; Potency, µM (top dose mostly 108 µM), without a hit: at the top dose activity change, negative = inhibition, usual class: inhibitors; hit rate 1.1% among 580,000; AID 1671190; active means well fitted inhibition curve with a large enough effect; inconclusive means small, poorly fitted or top-dose-only effect, or another doubt; inactive means no such curve, though single readings can be large or run the other way; further: potency means the concentration at half of the fitted maximal effect; on the % scale 0 is the no-effect control and ±100 the full control effect
#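 Purified human 12hLO at 150 nM in 25 mM Hepes, 0.01% Triton X-100, pH 7.0, preincubated 15 min at room temperature with compound. Reaction started with 40 uM arachidonic acid, 30 min at room temperature. Hydroperoxide measured by Fe-xylenol orange, 573/405 nm absorbance ratio.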
# An asterisk follows results filed as active; ? = inconclusive; nt = no result given; ! = repeats disagree; [ ] = remark or other dose.
SMILES,LDHA inh,ClpP mod,KCNH2 3.1 inh,hERG WT inh,BCR signal inh,12-LOX inh
CCCn1nc(C)cc1CN(C)c1ccc(NC(=O)c2ccccc2C)cc1C(=O)O,2,nt,nt,nt,nt,10µM*
O=C1Nc2ccccc2/C1=N\N=C\c1ccc(O)c(O)c1,18,nt,6,0,?,?
CCOC(=O)c1cccn1C1C(=O)N(Cc2ccc(C(F)(F)F)cc2)c2ccccc21 (stereo not given),nt,nt,nt,nt,nt,-11%
Cc1ccc(-c2ccnc(=S)[nH]2)cc1,-11,-2%,7,2,-11%,-37%
CN1CCN(Cc2nc3ccccc3c(=O)n2Cc2nc(-c3ccc([N+](=O)[O-])cc3)cs2)CC1,10,1%,-28,25,?,45µM*
O=C(O)Cc1sc(-c2ccc(Cl)cc2)nc1-c1ccccc1,-8,-24%,-9,-6,7%,55%
NS(=O)(=O)c1ccc(CCNCC(O)COCc2ccc(Cl)cc2)cc1 (stereo not given),2,nt,nt,nt,nt,?
Cc1ccc(C)c(NC(=S)Nc2ncccc2C)c1,-7,nt,2,1,?,28µM*
COc1ccc(C2CC(=O)NC3=C2C(=O)CC(C)(C)C3)cc1 (stereo not given),2,nt,nt,nt,nt,15%
Cc1sc(N2CCOCC2)nc1-c1ccc(NS(C)(=O)=O)cc1,-8,nt,nt,nt,nt,35µM*
COc1ccccc1C(=O)N1CCC(c2n[nH]c(=O)n2-c2ccccc2)CC1,nt,nt,nt,nt,nt,-2%
O=C(c1ccccc1)C(CN1CCCCC1)c1ccccc1 (stereo not given),-3,nt,-11,-4,nt,45µM*
Cc1cc(Cl)ccc1NC(=S)NCc1cccs1,-1,0%,3,-21,10%,?
COc1ccc(-c2nc(C#N)c(N3CCN(c4cccc(Cl)c4)CC3)o2)cc1OC,-9,28µM*,-6,12,-2%,20%
Cc1ccc(C2NC(=O)NC3=C2CCc2ccccc23)cc1 (stereo not given),8,?,-7,-19,?,?
CC1=CC(C)(C)SC(N)=N1,-2,nt,nt,nt,nt,?
NS(=O)(=O)c1cc(C(=O)NC2CCSc3ccccc32)ccc1Cl (stereo not given),-66*,nt,-21,0,6%,?
Cc1cc(N2CCN(c3ccc(F)cc3)CC2)nc2cc(O)ccc12,-2,-22%,-79*,?,-4%,-26%
CCOc1ccc(N(CC(=O)N/N=C/c2ccccn2)S(=O)(=O)c2ccc(Cl)cc2)cc1,2,-1%,-81*,-4,2%,-11%
Brc1cccc[n+]1C/C=C/C[n+]1ccccc1Br,0,-5%,nt,nt,nt,nt
O=c1[nH]c(=S)[nH]c2scc(-c3ccc(Br)cc3)c12,-19,0%,1,-3,nt,?
CC(C)Cn1cc(C(=O)N2CCC(C)CC2)c2c3ccccc3n(C)c2c1=O,-7,nt,-9,-8,24%,-15%
O=C(NCCc1ccccc1)c1ccc(-c2ccccc2C(F)(F)F)o1,0,?,-214*,1,-6%,?
CCOC(=O)C1(CCOc2ccccc2)CCN(Cc2ccc(O)c(Cl)c2)CC1,1,-1%,?,-4,-5%,0%
CCCOc1ccc(-c2nc(C#N)c(NCCc3ccc(OC)c(OC)c3)o2)cc1,-17,nt,nt,nt,nt,?
SMILES,LDHA inh,ClpP mod,KCNH2 3.1 inh,hERG WT inh,BCR signal inh,12-LOX inh
Cc1ccnc(NC(=S)NC(=O)/C=C/c2ccco2)c1,1,7%,-6,-21,?,-23%
F[C@@H]1CN(C2CCOCC2)C[C@@H]1OCc1nc2ccccc2[nH]1,nt,nt,nt,nt,nt,0%[176 µM]
O=C(CSC1CCCC1)NCc1cccs1,-3,nt,nt,nt,nt,8%
COc1ccc(-c2cc(CNc3nc(NC(C)C)nc4cc(-c5ccccc5)sc34)on2)cc1,-4,?,nt,nt,nt,45µM*
O=C(NCCc1c[nH]c2ccc(Cl)cc12)c1c(F)cccc1F,5,nt,nt,nt,nt,?
CCOC(=O)c1[nH]c2ccc(C)cc2c1NC(=O)c1ccccc1F,-13,nt,nt,nt,nt,?
COc1cc(CNC2CCCCCC2)cc(OC)c1,-3,0%,-87*,-5,?,3%
C=CCNC(=O)CC1Nc2c3ccccc3nc(=S)n2C1=O (stereo not given),-2,-7%,-5,-2,3%,18µM*
CNCc1ccncc1,nt,nt,nt,nt,nt,0.33µM*
C#CCN1CCN(CC(=O)Nc2cccc(F)c2)CC1,-5,nt,nt,nt,nt,-16%
Cc1ccc([C@H]2N[C@]3(CCCN(Cc4cccn4C)C3=O)[C@H]3C(=O)N(Cc4ccccc4)C(=O)[C@@H]23)cc1,1,0%,-31,-71*,nt,?
CCOC(=O)C1(CCOc2ccccc2)CCN(Cc2ccncc2)CC1,-2,nt,5,10,-12%,-4%
CCOC(=O)Nc1ccc2c(c1)N(C(=O)CN1CCN(C)CC1)c1ccccc1CC2,0,1%,2,10,0%,5µM*
O=C(NCCCN1CCN(c2ccc(F)cc2)CC1)NC12CC3CC(CC(C3)C1)C2,-1,nt,-83*,?,2%,1%
CCC(=O)N1CCc2cc(S(=O)(=O)NC(CC(C)C)C(=O)NCc3ccc(F)cc3)ccc21 (stereo not given),-17,0%,nt,nt,nt,7%
Cc1ccc(-n2nnnc2SC(C)C(N)=O)c(C)c1 (stereo not given),-4,-1%,-76*,-3,0%,4%
Cc1cc(C)nc(/N=C(\N)N(Cc2ccccc2)Cc2ccccc2)n1,-14,nt,-77*,1,-1%,1%
COc1ccc(NC(=O)c2cc(-c3ccc(C)o3)nc3ccccc23)cc1OC,8,3.5µM*,-20,-4,4%,?
CC(C)(C)c1ccc(O)c(O)c1,16,2%,-7,0,-9%,35µM*
CCn1c(SCc2cccc(C(F)(F)F)c2)nnc1-c1ccco1,-6,-2%,7,-13,-6%,50µM*
CCCCN(Cc1cc2cc(OC)ccc2[nH]c1=O)C(=O)c1ccccn1,3,20µM*,-3,1,2%,?
COc1ccc(CCNC(=O)C2CCN(S(=O)(=O)c3ccc(-n4cnnn4)cc3)CC2)cc1OC,-3,0%,9,-4,0%,6%
Cc1cc(/C=C(\C#N)c2nc3ccccc3[nH]2)cc2c1OC(C)C2 (stereo not given),3,nt,nt,nt,nt,-5%
CCOc1ccc(C(=O)Nc2ccc(NC(=O)c3ccco3)c(Cl)c2)cc1Br,-4,?,-81*,-12,-14%,5%
CCc1ccccc1N/N=C(/c1ccccc1)c1ccc(Br)cc1,15,nt,nt,nt,nt,7.9µM*
COc1ccc(OC)c(NC(=O)c2ccc3c(c2)c(C)c(C)n3Cc2ccc(F)cc2)c1,4,22µM*,nt,nt,nt,-10%
